Assay outcomes as filed in PubChem.
DRD3 agonist: D3 dopamine receptor (human) agonism. D3R DiscoveRx beta-arrestin cells, luminescence, 90 min. AID 652048. max activation, %. P35462. hit rate 0.58% among 410,000; in the data active means max activation above about 30%; further: 0% is about no effect
Target sequence (P35462 whole entry, looked up): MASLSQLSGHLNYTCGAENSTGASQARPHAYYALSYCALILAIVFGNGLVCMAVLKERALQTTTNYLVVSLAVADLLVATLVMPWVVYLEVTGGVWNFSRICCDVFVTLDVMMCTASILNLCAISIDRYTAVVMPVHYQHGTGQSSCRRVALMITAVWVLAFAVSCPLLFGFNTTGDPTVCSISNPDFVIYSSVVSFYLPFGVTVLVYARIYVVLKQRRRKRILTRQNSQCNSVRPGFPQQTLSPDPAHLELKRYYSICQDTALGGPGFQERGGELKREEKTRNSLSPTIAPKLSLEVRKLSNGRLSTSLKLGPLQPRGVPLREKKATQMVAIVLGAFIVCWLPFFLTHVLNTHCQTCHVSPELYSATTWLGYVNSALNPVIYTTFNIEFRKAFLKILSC
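Agonist-mode cell screen: cells plated at 1500/well and incubated overnight at 37 °C, then exposed to library compounds for 90 min at 37 °C. Detection reagent was added for 30–60 min at room temperature, and luminescence was read.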
MCF10A rereplic: inducers of DNA re-replication in MCF 10A breast cells; Potency, µM (doses to about 46.1 µM), for the others: at the top dose activity, positive = re-replication, actives largely listed as activators; hit rate 2.9% among 350,000; AID 624296; MCF 10A DNA re-replication, Hoechst nuclear intensity, 48 h; further: potency means the concentration at half of the fitted maximal effect; % of control where 0% means no effect; nearly all actives have a fitted effect of over 50% in size
KB-3-1 tox: KB-3-1 parental cell cytotoxicity; hit rate 1.4% among 400,000; Potency, µM (top dose mostly 46.1 µM), usual class: cytotoxic; KB-3-1 viability, CellTiter-Glo ATP luminescence, 72 h; further: potency means the concentration at half of the fitted maximal effect; on the % scale 0 is the no-effect control and ±100 the full control effect; nearly all actives have a fitted effect of over 60% in size
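Luminescent ATP read-out (CellTiter-Glo) measures survival of drug-naive KB-3-1 cells after 72 h compound exposure at 37 °C. Titration series was screened from lowest to highest concentration, with DMSO vehicle plates as background controls.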
KB-V1 cytotox: kills drug-selected multidrug resistant KB-V1 cells. KB-V1 MDR cells viability, CellTiter-Glo, 72 h. Potency, µM (top dose mostly 46.1 µM), hits mostly cytotoxic. hit rate 3.4% among 400,000; further: potency means the concentration at half of the fitted maximal effect; on the % scale 0 is the no-effect control and ±100 the full control effect; nearly all actives have a fitted effect of over 60% in size
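Compound-treated KB-V1 multidrug-resistant cells, 72 h, 37 degrees C; viability by CellTiter-Glo. Fitted qHTS curves give the values.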
D3 antag: antagonists of human D3 dopamine receptor; max response, negative = inhibition, %; P35462; D3R cells, DiscoveRx beta-arrestin luminescence, antagonist mode; hits give low values; hit rate 2.5% among 360,000; in the data active means max response below about -50%; inconclusive means no clear call, values can overlap the other calls; further: on the % scale 0 is the no-effect control and ±100 the full control effect
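Cells plated overnight at 1500 cells/well, then exposed to library compounds with dopamine controls for 90 minutes at 37 degrees C. DiscoveRx reagent added for 30–60 minutes at room temperature; luminescence read, quantitative HTS format.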
SW480 rerep: inducers of DNA re-replication in SW480 colon cancer cells. SW480 DNA re-replication, Hoechst DNA content imaging, 48 h. Potency, µM (titrated, usually from 46.1 µM), for inactives: top-dose re-replication activation, most hits filed as activators. AID 624297. hit rate 1.8% among 340,000; further: potency means the concentration at half of the fitted maximal effect; % of control where 0% means no effect; nearly all actives have a fitted effect of over 55% in size
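Hoechst fluorescence of nuclei (405 nm excitation, 500-530 nm emission) measured by plate-scanning imager after 48 hr compound exposure at 37 C; re-replication scored as increased number of nuclei with elevated intensity.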
An asterisk follows results filed as active; i = inactive; u = inconclusive; x = no result shown; ! = repeats disagree; [ ] = remark or other dose. Most compounds without a hit are left out; they make up all but 8.9% or so of the library. Unless noted, the call rests on the fitted dose curve; in most records, active means well fitted curve in the direction sought with a large enough effect; inconclusive means small, poorly fitted or top-dose-only effect, or another doubt; inactive means no such curve, though single readings can be large; an effect the other way counts as inactive or inconclusive.

SMILES | DRD3 agonist | MCF10A rereplic | KB-3-1 tox | KB-V1 cytotox | D3 antag | SW480 rerep
CC(C)Oc1ccc(CNC(=O)c2ccc(NC(=O)N3CCSc4ncccc43)cc2)cc1 | -1.8 | x | i | i | x | x
Cc1ccc(/C=C/C(O)=C2/C(=O)N(C)C3(C)CC2c2ccccc2O3)cc1 (centres undefined) | 6.2 | u | 14.6µM* | i | -11.4 | u
Cc1ccc(C(=O)Nc2c(C)nc3ccccn3c2=O)cc1 | -14.9 | x | x | x | x | x
Nc1ccc(Br)cc1C(NCC(=O)O)c1ccccc1 (centres undefined) | -3.2 | -2.1% | i | i | -14.8 | 6.51µM*
CCS(=O)(=O)N1CCN(C(=O)c2cccnc2)CC1 | 3.0 | -0.5% | i | i | 27.4 | -4.3%
CC1CC(C)CN(CCOc2cccc(Cl)c2Cl)C1 (centres undefined) | 15.8 | 12.2% | i | u | -71.4* | 2.1%
CN(C)c1ccc(-c2ccc(CCO)cc2)cc1 | x | x | i | i | x | x
O=C(CSc1nc2[nH]c(=O)cc(O)c2s1)Nc1nncs1 | -10.3 | -3.7% | i | i | -3.8 | 9.4%
CSc1nc(-c2ccccc2)[nH]c(=S)c1C(C)=O | -8.3 | 0.1% | i | i | -93.4* | 2.2%
COc1ccc(CNC(=O)c2sc3nc4n(c(=O)c3c2C)CCCCC4)cc1 | 1.6 | x | i | i | x | x
CC1(C(=O)NS(=O)(=O)c2ccc(F)cc2F)CCN1C(=O)Cc1ccc(Cl)cc1Cl (centres undefined) | -5.9 | x | i | i | -0.1 | x
COC(=O)C1=C(C)NC(=O)CC1c1cc(Br)ccc1F (centres undefined) | 1.5 | 0.7% | i | u | 25.6 | -0.3%
COc1ccccc1C(=O)NC1CCCCCCC1 | 9.3 | 6.3% | i | i | 1.0 | -0.7%
COc1cccc(CSc2nc3n(n2)C(c2ccccc2C)C(C(=O)Nc2ccccc2OC)=C(C)N3)c1 (centres undefined) | -3.4 | x | i | i | x | x
Cc1c(C(=O)NCc2ccc(C(C)C)cc2)sc(=O)n1Cc1ccc(S(=O)(=O)N(C)C)cc1 | 6.8 | x | u | 2.59µM* | 65.1 | x
COc1ccc(C(=O)NCC(c2cccnc2)N2CCc3ccccc3C2)cc1OC (centres undefined) | -9.5 | x | i | i | x | x
COc1ccccc1CNC(=O)CN1C(=O)CSc2ccc(S(=O)(=O)N(C)C)cc21 | -5.4 | x | i | i | x | x
Cc1cccc(C(=O)NCC(c2ccco2)S(=O)(=O)c2cccs2)c1 (centres undefined) | 5.8 | x | i | i | x | x
CCOC(=O)c1nn(-c2cccc(Cl)c2)c2nc(CC(C)C)c(C#N)c(=O)n12 | -6.5 | 23.1µM* | i | u | 23.3 | -7.9%
CC(NC(=O)CCc1ccccc1)c1cc2c(cc1Cl)OCCO2 (centres undefined) | 3.0 | u | u | 20.6µM* | -5.1 | 18.3%
Cc1ccc(S(=O)(=O)N2CCC(c3ccncc3)CC2)c(C)c1 | -8.3 | x | 20.6µM* | i | x | x
Cc1nc2c(sc3nc4c(cc32)COC(C)(C)C4)c(=O)n1Cc1ccccc1 | -1.2 | 11.5% | i | 5.17µM* | 31.0 | -7.4%
CCCCCCSc1cc(-c2nc3ccc(C)cn3c2NCCCC)ccc1OC | 70.9* | u | i | u | 131.9 | u
COc1cc(S(=O)(=O)N2CCCC3(CCCCC3)C2)ccc1-n1cnnn1 | -7.0 | -4.1% | i | 20.6µM* | -18.0 | -4.3%
COCc1c(C(=O)OCC(=O)N2c3ccccc3NC(=O)C2(C)C)oc2ccccc12 | 2.7 | u | i | 16.4µM* | 34.4 | 1.9%
SMILES | DRD3 agonist | MCF10A rereplic | KB-3-1 tox | KB-V1 cytotox | D3 antag | SW480 rerep
Cc1ccc(-c2cc(C(F)F)nc(S(C)(=O)=O)n2)cc1 | -13.0 | 4.11µM* | u | u | u | u
CN(CCOc1ccc(Cl)cc1)CC(O)c1ccccc1 (centres undefined) | -8.6 | -15.8% | i | i | -51.9* | -82.4%
COc1ccc(S(=O)(=O)N(Cc2nc(-c3ccc(Cl)cc3)no2)C2CCCCC2)cc1 | -16.6 | x | x | x | x | x
CCC(C(=O)Nc1ccc(C(=O)OC)cc1)n1nc(-c2ccc(C)c(C)c2)ccc1=O (centres undefined) | -1.0 | x | i | i | x | x
O=C(NCCN1CCN(Cc2ccccc2)CC1)C1c2ccccc2C(=O)N2CCc3ccccc3C12 (centres undefined) | 2.3 | -2.7% | i | i | u | -9.8%
CCOc1ccccc1NC(=O)Cn1c(=O)n(Cc2ccccc2)c(=O)c2cccnc21 | -6.8 | x | i | i | x | x
C#CCn1c(S(=O)(=O)Cc2ccc(C)cc2)nc(-c2ccccc2)c1-c1ccccc1 | 0.0 | 27.4% | 6.51µM* | 6.51µM* | -21.4 | u
CC(C)OCCCNC(=O)c1ccncc1 | 1.0 | 28.9% | i | i | -18.5 | -6.9%
CC(=O)c1sc(N/N=C2\CC3CCC2(C)C3(C)C)nc1C (centres undefined) | -2.5 | 20.6µM* | i | u | -17.3 | -74.4%
C/C(=N\Nc1nc2ccccc2[nH]1)c1ccc2c(c1)OCO2 | -9.7 | u | i | u | -0.7 | 20.6µM*
CN1C(=O)N(C)C2(c3ccccc3)N(C)C(=O)NC12c1ccccc1 (centres undefined) | -5.7 | 3.7% | i | i | -57.4* | -0.4%
O=C(NCCN1CCN(c2ccccc2F)CC1)c1ccc2nc3ccccc3c(=O)n2c1 | 3.5 | u | i | i | -58.4* | u
COc1ccc(OC)c2c(/C=C/c3c(C)[nH]c4ccccc34)ccnc12 | x | x | u | 20.6µM* | x | x
CC(C)(C)NCCC(O)c1cc(C(F)(F)F)nc2c(C(F)(F)F)cccc12 (centres undefined) | -5.0 | 18.2% | u | 20.6µM* | 1.2 | u
Cc1ccccc1-c1nn2c(=O)cc(CN3CCN(S(=O)(=O)c4ccc(Cl)cc4)CC3)nc2s1 | -17.0 | x | i | i | x | x
O=C(c1ccccc1-c1ccccc1)N1CCN(c2ccccn2)CC1 | -2.4 | 7.31µM* | 2.59µM* | 2.59µM* | -20.5 | 7.31µM*
